GDH-TPI counter-1 = counter-screen for M. tuberculosis FBA inhibitors: GDH-TPI coupled enzymes; GDH-TPI coupled enzyme counterscreen, NADH absorbance; inhibition, % at 4.8 µM; 360,000 compounds, 1.2% hits; AID 588335; in the data active = inhibition above about 30%;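 also: 0% = DMSO wells and 100% = wells lacking the enzyme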
Mtb UGM inh = Mtb UDP-galactopyranose mutase inhibition | P9WIQ1 | purified UGM, fluorescence polarization probe displacement | inhibition, % at 10 µM | 320,000 compounds, 0.06% hits | AID 504406; in the data active = inhibition above about 10%, passing the limit was not always enough
Rv3671c protease = Rv3671c (M. tuberculosis) protease inhibition; inhibition, % at 5.96 µM; P9WHR9; 320,000 compounds, 0.048% hits; in the data active = inhibition above about 38%;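 also: extracellular domain of Rv3671c used as enzyme; 0% = enzyme with DMSO and 100% = no enzyme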
Target sequence (P9WHR9 whole entry, looked up, the tested form may be a part): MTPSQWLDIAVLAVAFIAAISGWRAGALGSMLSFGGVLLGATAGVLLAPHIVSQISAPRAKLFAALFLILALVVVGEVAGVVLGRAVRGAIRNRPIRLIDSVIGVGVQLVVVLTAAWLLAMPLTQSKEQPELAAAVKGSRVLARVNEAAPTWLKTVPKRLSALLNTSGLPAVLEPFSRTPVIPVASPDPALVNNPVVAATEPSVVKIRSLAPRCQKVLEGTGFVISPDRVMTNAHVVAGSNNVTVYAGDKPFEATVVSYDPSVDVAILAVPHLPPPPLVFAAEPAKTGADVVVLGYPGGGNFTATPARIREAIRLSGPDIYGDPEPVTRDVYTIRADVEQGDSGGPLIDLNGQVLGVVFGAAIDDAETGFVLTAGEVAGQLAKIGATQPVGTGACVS
Mtb bLac sens = beta-lactam sensitization of Mtb H37Rv. M. tuberculosis H37Rv growth with meropenem, percent inhibition. inhibition, % at 25 µM. 330,000 compounds, 0.27% hits. AID 434955; call rule not given here;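 also: growth measured after seven days incubation then overnight dye step; 0% = bacteria only wells and 100% = bacteria with antibiotic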
Mtb FBA inh = Mtb fructose-bisphosphate aldolase inhibition; P9WQA3; purified M. tuberculosis FBA, fluorescence read-out; inhibition, % at 1 µM; 360,000 compounds, 2.3% hits; AID 588726;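 also: 0% = vehicle and 100% = reference inhibitor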
Mtb FBA confirm = Mtb FBA inhibition, confirmed | shares compounds with Mtb FBA inh | purified M. tuberculosis FBA, fluorescence read-out | inhibition, % at 1 µM | 5,600 compounds, 78% hits | AID 651616;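 also: 0% = vehicle wells and 100% = reference inhibitor wells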
GDH-TPI counter-2 = inhibits GDH-TPI coupling enzymes, flagging Mtb FBA hits. shares compounds with Mtb FBA inh. GDH-TPI coupled enzyme counterscreen, fluorescence. inhibition, % at 1 µM. 5,600 compounds, 81% hits. AID 652141; in the data active = inhibition above about 10%
GDH-TPI dose = inhibits GDH-TPI coupling enzymes in dose response; shares compounds with Mtb FBA inh; GDH-TPI coupled enzyme assay, fluorescence, artifact counterscreen; IC50, µM; 170 compounds, 79% hits; AID 652145; call rule not given here
Numbers without * were called inactive; ? = inconclusive; · = no result given; + = active, no number. Most compounds without a hit are left out; they make up all but 3.5% or so of the library. Rule as the data show it, unless noted: active = inhibition above about 27%; inactive = the rest.

SMILES	GDH-TPI counter-1	Mtb UGM inh	Rv3671c protease	Mtb bLac sens	Mtb FBA inh	Mtb FBA confirm	GDH-TPI counter-2	others
Cc1cccn2c(=O)c3cc(C(=O)NCC4CCCO4)c(=N)n(CCc4ccccc4)c3nc12 (stereo not given)	-5	4	0	1	109*	76*	64*
O=c1[nH]c(=S)[nH]c2sccc12	2	-2	-4	-5	4	·	·
CC(C)[C@H]1C(=O)N2CCC[C@H]2[C@]2(O)O[C@](NC(=O)[C@@H]3C=C4c5cccc6[nH]cc(c56)C[C@H]4N(C)C3)(C(C)C)C(=O)N12	4	10	-37	4	5	·	·
CC1(C)Cc2c(C#N)c(NCCN3CCOCC3)nc(-c3ccco3)c2CO1	-4	1	-6	-9	13	·	·
CCc1cc(=O)oc2c(C)c(O[C@@H]3O[C@H](CO)[C@@H](O)[C@H](O)[C@H]3O)ccc12	20	-2	4	?	5	·	·
COCCCNC(=S)N1CCN(S(C)(=O)=O)CC1	5	-1	0	-7	-1	·	·
O=C(CNS(=O)(=O)c1cccc2nsnc12)NCCc1ccccc1	9	2	-10	-2	0	·	·
Cn1c(N)nc2nc(CCc3ccccc3)c(=O)[nH]c2c1=O	4	3	-3	8	60*	8	2
CC1(C)Cc2nc(N3CCCC3)c(C#N)cc2CO1	7	0	-6	0	110*	66*	50*
COc1cc2[nH]c3c(N4CCN(c5ccccn5)CC4)ncnc3c2cc1OC	0	-1	-5	99	29*	-5	-7
CCCC1OC23CCCCC2C(C#N)(C(=N)O3)C1(C#N)C#N (stereo not given)	1	1	3	-2	37*	15	-2	GDH-TPI dose=>10
O=C(COc1ccc2c3c(c(=O)oc2c1)CCCC3)NCCCN1CCOCC1	23	1	-1	-8	29*	89*	64*
CCCCn1c(NS(=O)(=O)c2ccccc2)c(S(=O)(=O)c2ccc(C)cc2)c2nc3ccccc3nc21	15	0	-209	-1	4	·	·
COc1ccc(-c2cc(C(=O)N3CCN(c4ncccn4)CC3)c3ccccc3n2)cc1	17	3	-1	58	31*	149*	123*
O=c1cc(-c2ccco2)nc(-c2cccs2)o1	16	2	3	12	5	·	·
Cc1ccc(NCc2ccc(Cl)nc2)c(NCc2ccc(Cl)nc2)c1	4	4	-3	-7	28*	-5	-6
O=C(NCCCN1CCOCC1)c1cc(-c2ccc(Cl)s2)nc2ccccc12	14	1	-8	-8	64*	172*	145*
Cc1cc(OC(C)C(=O)NCc2ccccn2)c2c(C)cc(=O)oc2c1 (stereo not given)	9	0	-10	-7	103*	1	-4
CCN(CC)CCN(C(=O)/C=C/c1cccs1)c1nc2ccc(F)cc2s1	4	1	-8	7	2	·	·
Cc1ccc(C)c(N2CCN(S(=O)(=O)c3cc4c(cc3Cl)NC(=O)CO4)CC2)c1	-2	-1	-9	6	-1	·	·
CN(C)S(=O)(=O)n1cc(/C=C(\NC(=O)c2ccccc2F)C(=O)NCCN2CCOCC2)c2ccccc21	12	·	·	·	4	·	·
Cc1cccc(-c2cc3nc(C)cc(NCCCN(C)C)n3n2)c1	5	-3	2	9	18	·	·
CSc1nsc(SCC(=O)Nc2ccc(C(N)=O)cc2)n1	2	0	-11	-4	1	·	·
CCCCn1c(=O)nc2n(-c3ccccc3C)c3ccccc3cc-2c1=O	7	-2	3	7	61*	+	+
COc1ccc(-c2csc3ncn(CC(=O)N4CCOCC4)c(=O)c23)cc1	-8	-3	-1	-6	2	·	·
SMILES	GDH-TPI counter-1	Mtb UGM inh	Rv3671c protease	Mtb bLac sens	Mtb FBA inh	Mtb FBA confirm	GDH-TPI counter-2	others
Cc1cc(C)n2nc(C(=O)OCC(=O)Nc3ccc(F)cc3F)nc2n1	-12	0	4	2	-2	·	·
CCOC(=O)CNC(=O)CSc1nnc(-c2ccccc2)n1Cc1ccco1	-6	0	6	-3	98*	50*	39*
Oc1ccc(/C=N/Nc2cc(N3CCCC3)nc(N3CCCC3)n2)cc1	11	0	-10	7	-1	·	·
O=C(Nc1cccc(-c2csc(Nc3ccccc3)n2)c1)c1cc([N+](=O)[O-])cc(C(F)(F)F)c1	6	1	15	-2	2	·	·
Cn1ccc2c(-c3ccc(C(N)=O)cc3)cc3c(c21)C1CCC3C1 (stereo not given)	·	·	·	·	53*	113*	103*
CCN(CC)c1cc(C)c(C#N)c2nc3ccccc3n12	-14	1	1	-1	23	·	·
CC(C)(O)CCC(C)(C)O	9	1	-3	-3	7	·	·
CCOC(=O)N1CCc2cc(OC)c(OC)c3c2c1cc1cc(OC)c(OC)cc13	9	·	·	·	38*	12	-1	GDH-TPI dose=5.5*
COc1cc(C=Nc2ccccc2C(=O)Nc2ccccc2)cc(OC)c1OC	6	-3	0	0	51*	+	+
CC(C)(C)NS(=O)(=O)c1ccc(NC(=O)C2CCCCC2)cc1	5	0	-3	-1	6	·	·
COc1cc2sc(-c3ccc(S(C)(=O)=O)cc3)c(C(=O)NCc3ccc(C)o3)c2cc1OC	20	0	2	2	37*	100*	83*
Oc1ccc(C=Nc2cccc3ncccc23)c(O)c1	15	1	-10	4	-6	·	·
COc1ccc(CNCc2ccc(OC)c3ccccc23)cc1	-2	2	0	6	57*	11	-5	GDH-TPI dose=>10
CCOC(=O)Cn1c(-c2ccc(Cl)nc2)nc2ccccc21	11	0	-5	66	43*	122*	106*
COCCNC(=O)/C(C#N)=C/c1cc(Br)c(O)c(OC)c1	3	3	-5	-5	-18	·	·
COc1ccc(S(=O)(=O)NC(=O)C2(C)CCN2C(=O)CC2CC2)cc1 (stereo not given)	9	·	·	·	3	·	·
COc1ccc(NC(=O)C2(C)Cc3c(-c4ccc5c(c4)OCO5)ccnc3O2)cc1 (stereo not given)	6	·	·	·	36*	+	+
CNc1cc(-c2cccc(OC)c2F)nc2ccnn12	7	·	·	·	109*	90*	62*
N#Cc1ccc(-c2nc3ccc(Cl)cn3c2Cc2cccc(F)c2)cc1	·	·	·	·	43*	+	191*
Cc1cc(C)c(S(=O)(=O)c2ccccc2C)c(Cl)n1	4	-1	-2	3	0	·	·
OC[C@@H]1[C@@H](c2ccc(F)cc2)C(c2ccccc2)=NN1c1ccccc1	7	·	·	·	29*	48*	45*
